# Source: PubChem BioAssay (NCATS)
# Results filed as inconclusive are left out. Unmarked numbers belong to inactive results. The source made the active and inactive calls. Calls come from the whole dose curve; as a rule, active = well fitted inhibition curve with a large enough effect; inconclusive = small, poorly fitted or top-dose-only effect; inactive = no such curve, though single readings can be large or run the other way.
# Assay: Counterscreen for APE1 Inhibitors: Fluorescent Dye Displacement Validation Assay (AID 1707);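 note: plate controls were ThO with dsDNA and no compound for no effect and ThO without dsDNA for full effect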
# Settings: fluorescent dye displacement from DNA; series mostly up to 57.1 µM; activity change, negative = inhibition: at the top concentration
# From the text: In order to distinguish true inhibitors of DNA-processing enzymes from promiscuous DNA-binding compounds among screening assay hits, we developed a homogeneous and miniaturized assay based on fluorescent dye displacement test as originally described by Tse and Boger (Accounts of Chemical Research (2004) 37: 61-69). The assay is based on the strong enhancement of fluorescence when Thiazole Orange (ThO) binds to double-stranded DNA: conversely, in the presence of a DNA-binding compound, Thiazole Orange is displaced from the DNA and its fluorescence is reduced.
# Buffer. 50 mM Tris-HCl (pH7.5) containing 50mM NaCl, 2 mM MgCl2, and 0.01% Tween-20.
# Buffer containing 250 nM ThO in columns 3 and 4 as negative control (no dsDNA).
# Reaction mixture: 250 nM ThO and 50 nM dsDNA at final concentration dispensed throughout the plate: in columns 1, 2, 5-48. Column 1 is neutral (100% activity).
# 5''TAMRA- TC ACC FTC GTA CGA CTC
# 3'' AG TGG GAG CAT GCT GAG
# where F denotes tetrahydrofuran.
# Control: Pintool transfer of control compound WB64 (W4761, Sigma-Aldrich) to column 2 of all assay plates as a two-fold 16-point dilution in duplicate (concentration range 5.75 uM - 0.175 nM).
# Four uL of reaction mixtures were dispensed to 1536-well Greiner black solid bottom plates. Compounds (23 nL) were transferred […] in order to measure the endpoint fluorescence using 480 nm excitation and 540 nm emission fluorescence protocol.
Compound,"activity change, negative = inhibition [%]",outcome
CC(=O)c1ccc(S(=O)(=O)NC(=O)NC2CCCCC2)cc1,-0.814,
CC(=O)CCCCn1c(=O)c2c(ncn2C)n(C)c1=O,0.959,
CC(=O)N[C@@H](CS)C(=O)O,-1.12,
CC1(C)CCC2=C(O1)c1ccccc1C(=O)C2=O,-0.273,
CCN(CC)CCOC(=O)c1ccc(N)cc1,-2.04,
CC(C)NCC(O)COc1cccc2[nH]ccc12 (configuration not stated),3.02,
O=C(O)CCc1nc(-c2ccccc2)c(-c2ccccc2)o1,-0.0485,
NC(N)=Nc1nc(CSCC/C(N)=N/S(N)(=O)=O)cs1,1.06,
O=C1NCC2(CCN(CCc3ccccc3)CC2)O1,1.57,
CN(C)CCC(c1ccccc1)c1ccccn1 (configuration not stated),-0.323,
CCCCC1C(=O)N(c2ccccc2)N(c2ccccc2)C1=O,2.89,
CC/C(=C(\c1ccccc1)c1ccc(OCCN(C)C)cc1)c1ccccc1,-2.7,
O=C1NC(=O)C(c2ccccc2)(c2ccccc2)N1,1.78,
COC(=O)[C@@H]1[C@H]2C[C@H]3c4[nH]c5ccccc5c4CCN3C[C@@H]2CC[C@@H]1O,-1.29,
COc1ccccc1N1CCN(CCCNc2cc(=O)n(C)c(=O)n2C)CC1,2.92,
CCN(CC)CCNC(=O)c1ccc(N)cc1,2.19,
CC1=C(/C=C/C(C)=C/C=C/C(C)=C/C(=O)Nc2ccc(O)cc2)C(C)(C)CCC1,-5.94,
CCN1CCC[C@H]1CNC(=O)c1cc(S(N)(=O)=O)ccc1OC,1.52,
CCN(CC)C(=O)c1ccc(O)c(OC)c1,1.36,
O=c1c(-c2ccc(O)cc2)coc2cc(O)ccc12,-1.58,
CC(C)(C)c1ccc(C(O)CCCN2CCC(C(O)(c3ccccc3)c3ccccc3)CC2)cc1 (configuration not stated),1.92,
Clc1ccc(Cn2c(CN3CCCC3)nc3ccccc32)cc1,0.113,
COc1cccc(-c2cc(=O)c3ccccc3o2)c1N,-2.07,
Cc1cccc(C)c1OCC(C)N (configuration not stated),-1.83,
C[N+](C)(C)CCCCCC[N+](C)(C)C,,inactive
CCCNC(=O)NS(=O)(=O)c1ccc(Cl)cc1,0.756,
NCCS,0.38,
